The values that follow come from PubChem BioAssay (NCATS).

Results filed as inconclusive are left out. Where a call stands in place of a potency, no number is given. A number with no mark means an inactive call. Activity calls are given as the source filed them. The call rests on the fitted dose curve; in most records, active means well fitted inhibition curve with a large enough effect; inconclusive means small, poorly fitted or top-dose-only effect; inactive means flat fitted curve, though single readings scatter.

The nature of the test: P-glycoprotein substrates identified in KB-8-5-11 adenocarcinoma cell line, qHTS therapeutic library screen (AID 1346987). Further: nearly all actives have a fitted effect of over 65% in size. The note with it: KB-8-5-11 (P-gp overexpressing) viability, CellTiter-Glo, 72 h; series mostly up to 44.5 µM. The method in brief:
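Steps: plate 500 KB-8-5-11 cells/well in DMEM + 10% FCS (colchicine removed); pin compounds in dose-response; incubate 72 h, 37 degree C, 5% CO2; add CellTiter-Glo, 5 min; read luminescence.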
(In qHTS, concentration-response curves come from the screen itself.)
Consider `COc1ccc2nc(S(=O)(=O)Cc3ncc(C)c(OC)c3C)[nH]c2c1`, for which the Potency entry is “inactive”.
Same read-out and setting: then `C[C@@H]1C(=O)O[C@H]2[C@H](O)C34[C@H]5C[C@@H](C(C)(C)C)C36[C@@H](OC(=O)[C@@H]6O)O[C@@]4(C(=O)O5)[C@@]12O` (stereo partly specified), with “inactive”; and `O=C1N=C(N2CCOCC2)CN1c1ccc(Cl)cc1`, with “inactive”.
Consider `OCC1OC(Oc2cc(O)cc(/C=C/c3ccc(O)cc3)c2)C(O)C(O)C1O` (stereo unspecified), for which the Potency entry is “inactive”.
Same read-out and setting: then `CC1CC(=O)C2=C(CCC3(O)C(O)c4c(O)cccc4C(=O)C23O)C1` (stereo unspecified), with “inactive”.
In the case of `CC(=O)N[C@H]1[C@H](O[C@H]2CC[C@@]3(C)C(CC[C@]4(C)C3CC=C3C5CC(C)(C)CC[C@]5(C(=O)O)[C@H](O)C[C@]34C)C2(C)C)O[C@H](CO[C@@H]2OC[C@H](O)[C@H](O)[C@H]2O[C@@H]2OC[C@@H](O)[C@H](O)[C@H]2O)[C@@H](O)[C@@H]1O` (stereo partly specified), the activity change, negative = cytotoxicity is 5.39% [at 9.29 µM].
Regarding `CC(C)(C)c1cc(Br)cc([C@H](CC(=O)O)NC(=O)CNC(=O)c2cc(O)cc(NC3=NCC(O)CN3)c2)c1` (stereo partly specified), the Potency entry was “inactive”.
Same read-out and setting: then `Cc1cc(C(=O)Nc2cccc(C(=O)Nc3cccc(C(F)(F)F)c3)c2)on1`, with “inactive”.
On the same count and under the same terms, then `O=C(O)c1ccc(OC2OC(CO)C(O)C(O)C2O)cc1` (stereo unspecified), with “inactive”.
Same read-out and setting: then `C=C(C(=O)OC)C1C(O)CC2(C)C(O)CCC(=O)C2C1O` (stereo unspecified), with “inactive”.
Turning to `C[C@@H]1O[C@@H](O[C@@H]2[C@@H](O)[C@H](O[C@H]3CC[C@@]4(C)C(CC[C@]5(C)C4CC=C4[C@@H]6CC(C)(C)CC[C@]6(C(=O)O[C@@H]6O[C@H](CO)[C@@H](O)[C@H](O)[C@H]6O)CC[C@]45C)C3(C)C)O[C@H](C(=O)O)[C@H]2O)[C@H](O)[C@H](O)[C@H]1O` (stereo partly specified), the activity change, negative = cytotoxicity was 7.63% [at 9.29 µM].
